Assay results taken from PubChem BioAssay (NCATS).
Values joined by “and” are separate entries in the source; they are usually repeats but may differ in a detail not shown here. Identical values can stand only once. Results filed as inconclusive are left out. A number with no mark means an inactive call. Active and inactive are the calls of the source. Calls follow the shape of the dose curve; as a rule, active = well fitted cell-killing curve with a large enough effect; inconclusive = small, poorly fitted or top-dose-only effect; inactive = no such curve, though single readings can be large or run the other way.

assay: qHTS of pediatric cancer cell lines to identify multiple opportunities for drug repurposing: Confirmatory screen for Rh41 cells (AID 1347123); conditions: Rh41 rhabdomyosarcoma cells, viability/cytotoxicity qHTS; series mostly up to 45.9 µM; activity change, negative = cytotoxic: at the top concentration;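 also: 48 h compound exposure; nearly all actives have a fitted effect of over 60% in size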
Description: Drug repurposing or repositioning has been offered as a strategy for drug development in oncology programs. This approach has special potential for childhood cancers and other rare or orphan diseases, where the expected return on new drug development has been a disincentive to pharmaceuticals.
In this project we exploit the poly-pharmacology of drugs to discover new indications via phenotypic screening of a panel of 19 well-characterized cell lines derived from solid tumors seen in children and adolescents. The goal is to identify approved drugs with previously unrecognized anticancer properties that has the potential to reveal new mechanisms and biological processes involved in carcinogenesis or drug resistance. We employed a titration-based paradigm (quantitative high-throughput screening or qHTS), where all compounds were tested at multiple concentrations for their effect on cell viability. Concentration-response curves (CRCs) were derived directly from the primary screen, and both potency and efficacy values were used to identify compounds with robust bioactivity profiles. We screened the NIH Chemical Genomics Center (NCGC) Pharmaceutical Collection (NPC) and Mechanism Interrogation Plate (MIPE) small molecule collections of approved and investigational compounds against these cell lines; and measured metabolically active cells after 48 hours of compound treatment as a proxy for cell viability.
Assay Submitter: Nathalia J. Martinez, National Center for Advancing Translational Sciences, National Institutes of Health, Rockville, MD, USA; email: natalia.martinez@nih.gov
[1] Shen, M et al. Quantitative high-throughput phenotypic screening of pediatric cancer cell lines identifies multiple opportunities for drug repurposing. Oncotarget 2017 Dec 19;9(4):4758-4772. PMID 29435139.
The cells were obtained from University of North Carolina (UNC), Pediatric Preclinical Testing Program (PPT), and Coriell Institute (CI).
qHTS cell viability assay:
Cells were assayed in growth media at a density of 500-1,000 cells/well. Five microliters of cells were dispensed into 1,536-well, white, solid-bottom, TC-treated plates (Greiner Bio One) using a multidrop dispenser and incubated at 37 degrees C, 5% CO2, under a humidified atmosphere for 5 hours. Twenty-three nanoliters of compounds and controls (neutral control DMSO or positive control bortezomib at final concentration of 2.3 µM) were subsequently transferred by Kalypsys pintool. For primary screens, the MIPE collection was tested at 11-point dilutions (final concentrations range from 0.78 nM to 46 µM) and the NPC collection at 8-point dilutions (final concentrations range from 0.59 nM to 46 µM). Compounds tested in follow-up screens were assayed at 11-point dilutions. Cells were incubated for 48 hours, followed by addition of 3 µL of CellTiter-Glo (Promega). After a 15 min incubation at room temperature, samples were analyzed for luminescence intensity using a ViewLux High-throughput CCD imager equipped with clear filters.
Potency is read from the fitted curve at half-maximal effect.

| Structure (SMILES) | Potency | activity change, negative = cytotoxic |
| --- | --- | --- |
| CN(C)C1CCN(C(=O)c2ccc(NC(=O)Nc3nc(N4CCOCC4)nc(N4CCOCC4)n3)cc2)CC1 | 0.0827 µM (active) |  |
| C=C1C(=O)[C@@]23C(CC[C@@H]1[C@H]2O)[C@@]12CO[C@]3(O)[C@@H](O)[C@@H]1C(C)(C)CC[C@@H]2O (stereo partly drawn) | 2.93 µM (active) |  |
| COc1ccc2c(Oc3ccc(NC(=O)c4c(C)n(CC(C)(C)O)n(-c5ccccc5)c4=O)cc3F)ccnc2c1 | 23.3 µM (active) |  |
| CC[C@@H]1C=C(C)C[C@H](C)C[C@H](OC)[C@H]2O[C@@](O)(C(=O)C(=O)N3CCCC[C@@H]3C(=O)O[C@H](C(C)=C[C@@H]3CC[C@H](Cl)[C@H](OC)C3)[C@H](C)[C@@H](O)CC1=O)[C@H](C)C[C@H]2OC | 13.1 µM (active) |  |
| O=c1cc(-c2ccc(O)cc2)oc2cc(O)cc(O)c12 |  | 9.14% |
| CO[C@H]1C[C@@H]2CC[C@@H](C)[C@@](O)(O2)C(=O)C(=O)N2CCCC[C@@H]2C(=O)O[C@H]([C@H](C)C[C@@H]2CC[C@H](OP(C)(C)=O)[C@H](OC)C2)CC(=O)[C@H](C)C=C(C)[C@@H](O)[C@@H](OC)C(=O)[C@H](C)C[C@H](C)C=CC=CC=C1C | 4.65 µM (active) |  |
| CCc1ccc(OCc2ccccc2C(=O)Nc2ccc3nc(C)cc(N)c3c2)cc1 | 9.27 µM (active) |  |
| CCCCCCCCCCCC1=C(O)C(=O)C=C(O)C1=O |  | 10.3% |
| COc1cc2ncnc(Nc3ccc(F)c(Cl)c3)c2cc1OCCCN1CCOCC1 | 26.9 µM (active) |  |
| CC(=O)Oc1cc2c(s1)CCN(C(C(=O)C1CC1)c1ccccc1F)C2 (stereo not drawn) | 14.7 µM (active) |  |
| Oc1ccc(C2CCN(c3ccnc4ccccc34)CC2)cc1O | 5.85 µM (active) |  |
| COc1cc(N2CCC(N3CCN(C)CC3)CC2)ccc1Nc1ncc(Cl)c(Nc2ccccc2S(=O)(=O)C(C)C)n1 | 0.329 µM (active) |  |
| O=C(O)c1ccc(-c2cc3cccnc3c(-c3ccc4nonc4c3)n2)cc1 | 7.37 µM (active) |  |
| COc1cc2nc(-c3ccc(N4CCN(C)CC4)cc3)nc(NCCN3CCOCC3)c2cc1OC | 0.414 µM (active) |  |
| O=C1C(Cl)=C(NCCN2CCOCC2)C(=O)c2ncccc21 | 1.17 µM (active) |  |
| O=C1c2ccccc2-[n+]2ccc3c([nH]c4ccccc43)c21 | 2.08 µM (active) |  |
| CC(=O)Nc1ccc([C@H](C)C(=O)Nc2ncc(C(C)C)s2)cc1 | 9.27 µM (active) |  |
| CNC1CCC(N(Cc2cccc(-c3ccncc3)c2)C(=O)c2sc3c(F)ccc(F)c3c2Cl)CC1 (stereo not drawn) | 10.4 µM (active) |  |
| O=C(NCc1ccncc1)C12C[C@H]3C[C@@H](C1)CC(c1ccc(Cl)cc1)(C3)C2 | 14.7 µM (active) |  |

| Structure (SMILES) | Potency | activity change, negative = cytotoxic |
| --- | --- | --- |
| O=C(O)c1ccc(-c2c[nH]c3ncc(-c4ccccc4)cc23)cc1C1CCCC1 |  | 6.18% |
| Cc1cc(OCCCc2c(C(=O)O)n(Cc3cccnc3)c3c(-c4c(COc5ccc(N6CCN([S+](C)(=O)[O-])CC6)cc5)nn(C)c4C)cccc23)cc(C)c1Cl | 1.04 µM (active) |  |
| CO[C@H]1C=CC=C(C)C(=O)NC2=CC(=O)C(NCCN(C)C)=C(C[C@@H](C)C[C@H](OC)[C@@H](O)[C@@H](C)C=C(C)[C@@H]1OC(N)=O)C2=O | 7.37 µM (active) |  |
| CC[C@]1(O)C[C@@H]2CN(CCc3c([nH]c4ccccc34)[C@@](C(=O)OC)(c3cc4c(cc3OC)N(C)[C@H]3[C@@](O)(C(=O)OC)[C@H](OC(C)=O)[C@]5(CC)C=CCN6CC[C@]43[C@@H]65)C2)C1 | 82.7 nM (active) and 104 nM (active) |  |
| Nc1ncnc2c1ncn2[C@@H]1O[C@@H](CO)[C@H](O)[C@H]1O |  | 1.12% [at 29.5 µM] |
| O=C1NC(=O)C(=Cc2ccc3c(c2)OC(F)(F)O3)S1 |  | -24.2% |
| CC(C)n1nc(-c2ccc3oc(N)nc3c2)c2c(N)ncnc21 | 0.0293 µM (active) |  |
| OC[C@H]1O[C@@H](n2cnc3c2NC=NC[C@@H]3O)C[C@H]1O |  | 25.7% |
| Cc1nnc(C(C)C)n1C1C[C@H]2CC[C@@H](C1)N2CC[C@H](NC(=O)C1CCC(F)(F)CC1)c1ccccc1 (stereo partly drawn) |  | 4.54% |
| CC1(C)S[C@H]2[C@H](NC(=O)[C@@H](N)c3ccc(O)cc3)C(=O)N2[C@@H]1C(=O)O |  | 1.68% |
| NS(=O)(=O)c1cccc2c1C(=O)c1cccc(O)c1C2=O | 0.657 µM (active) |  |
| CC1(C)O[C@H]2C[C@@H]3[C@H]4CCC5=CC(=O)C=C[C@]5(C)[C@@]4(F)[C@@H](O)C[C@]3(C)[C@]2(C(=O)CO)O1 |  | -0.31% |
| CC=C(C)C(=O)O[C@H]1C(C)=C[C@]23C(=O)[C@@H](C=C(CO)[C@@H](O)[C@]12O)[C@H]1[C@@H](C[C@H]3C)C1(C)C | 13.1 µM (active) |  |
| O=c1[nH]cnc2c1ncn2[C@H]1CC[C@@H](CO)O1 |  | 7.2% |
| CO[C@H]1C(=O)[C@]2(C)[C@@H](OC)C[C@H]3OC[C@@]3(OC(C)=O)[C@H]2[C@H](OC(=O)c2ccccc2)[C@]2(O)C[C@H](OC(=O)[C@H](O)[C@@H](NC(=O)OC(C)(C)C)c3ccccc3)C(C)=C1C2(C)C | 0.0165 µM (active) |  |
| N[C@@]1(C(=O)O)CS(=O)(=O)[C@H]2[C@H](C(=O)O)[C@H]21 |  | 19.6% |
| CC1(C)CCC2=C(O1)c1ccccc1C(=O)C2=O | 8.27 µM (active) |  |
| COc1ncc(-c2ccc3nccc(-c4ccnnc4)c3c2)cc1NS(=O)(=O)c1ccc(F)cc1F | 0.0369 µM (active) |  |
| COc1ccc(-c2nc(N3CCOCC3)c3sc(CN(C)c4ncc(C(=O)NO)cn4)cc3n2)cn1 | 0.414 µM (active) |  |
